Cycloheximide cs – Cycloheximide Counterscreen for Small Molecule Inhibitors of Shiga Toxin; cell reporter, cycloheximide protein synthesis inhibition counterscreen; max response, %; 12% of 300,000 active; in the data active = max response mostly above about 13%, no sharp cut-off; inactive = mostly below about 14%; note: read at 38.3 µM for the half of the compounds with a filed dose; 0% is about no effect
Tb PYK inh – qHTS of Trypanosoma Brucei Inhibitors; AID 624173, 2012; TbPYK enzyme, Kinase-Glo Plus ATP luminescence, 45 min; Potency, µM (top dose mostly 76.8 µM), for inactives: top-dose activity, negative = inhibition, hits mostly inhibitors; 0.12% of 410,000 active; note: potency is the fitted concentration of half-maximal effect; % is set by controls: 0 for no effect and ±100 for the full control effect; nearly all actives have a fitted effect of over 50% in size
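Glycolytic pyruvate kinase of T. brucei was incubated with substrate, test compound and 130 uM ADP for 45 minutes at room temperature. Luminescent Kinase-Glo Plus signal was measured after 10 minutes.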
Shiga toxin inh – A qHTS for Small Molecule Inhibitors of Shiga Toxin | 9.2% of 290,000 active | AID 2315, 2010 | inhibition, % at 38.7 µM | Vero cells, Shiga toxin protein synthesis inhibition reporter; in the data active = inhibition mostly above about 28%, no sharp cut-off; inactive = mostly below about 43%; note: 0% is about no effect
FBPA Giardia inh – qHTS Assay for Inhibitors of Fructose-1,6-bisphosphate Aldolase from Giardia Lamblia. 0.71% of 290,000 active. Potency, µM (doses to about 59.6 µM), without a hit: top-dose activity, negative = inhibition, most hits filed as inhibitors. AID 2451, 2010. purified Giardia FBPA; note: potency is the fitted concentration of half-maximal effect; % is set by controls: 0 for no effect and ±100 for the full control effect; nearly all actives have a fitted effect of over 55% in size
Target sequence (A8B2U2 whole entry, looked up): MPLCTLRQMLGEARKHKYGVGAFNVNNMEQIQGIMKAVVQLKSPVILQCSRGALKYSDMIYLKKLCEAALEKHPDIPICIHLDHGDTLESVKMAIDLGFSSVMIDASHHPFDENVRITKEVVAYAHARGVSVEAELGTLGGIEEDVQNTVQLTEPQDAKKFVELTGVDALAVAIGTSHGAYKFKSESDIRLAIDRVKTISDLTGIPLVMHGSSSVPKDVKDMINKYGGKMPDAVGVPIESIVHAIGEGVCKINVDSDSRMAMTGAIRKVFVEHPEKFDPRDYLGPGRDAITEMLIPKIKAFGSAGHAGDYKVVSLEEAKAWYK
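Giardia FBPA (40 nM reagent) was preincubated 10 min at RT with compound (up to 57.5 uM final), then substrate plus GAPDH/TPI/NAD/arsenate coupling system with diaphorase/resazurin was added; resorufin fluorescence (525/598 nm) was read after 20 min.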
Sm TGR inh – qHTS Assay for the Inhibitors of Schistosoma Mansoni Peroxiredoxins; purified TGR, DTNB reduction, TNB absorbance 405 nm; Potency, µM (highest dose often 114 µM), inactives show at the top dose activity change, negative = inhibition, most hits filed as inhibitors; 3% of 360,000 active; AID 485364, 2010; note: potency is the fitted concentration of half-maximal effect; % is set by controls: 0 for no effect and ±100 for the full control effect; nearly all actives have a fitted effect of over 60% in size
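First, TGR (20 nM dispensed) and NADPH were mixed with compound. Second, a 15 min room-temperature incubation followed. Third, further NADPH and then DTNB were added to start the reaction. Finally, TNB absorbance was monitored kinetically.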
LmPK inh – qHTS Assay for Inhibitors of Leishmania Mexicana Pyruvate Kinase (LmPK); purified LmPK, Kinase-Glo ATP luminescence, 1 h; Potency, µM (highest dose often 57.5 µM), for inactives: at the highest dose activity change, negative = inhibition, actives largely listed as inhibitors; 0.37% of 290,000 active; AID 1721, 2009; note: potency is the fitted concentration of half-maximal effect; % is set by controls: 0 for no effect and ±100 for the full control effect
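In 50 mM imidazole pH 7.2 with 7 mM MgCl2, LmPK (0.1 nM) turned over PEP (0.5 mM) and ADP (0.1 mM) for 1 h at room temperature. Luciferase read-out of ATP.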
The depositor's hits bear a star; ? = inconclusive; . = not tested or not shown; [ ] = another dose, or the depositor's remark. The entries come from a sample that favours hits as a whole. Unless noted, calls come from the whole dose curve; as a rule, active = well fitted curve in the direction sought with a large enough effect; inconclusive = small, poorly fitted or top-dose-only effect, or another doubt; inactive = no such curve, though single readings can be large; an effect the other way counts as inactive or inconclusive.

SMILES	Cycloheximide cs	Tb PYK inh	Shiga toxin inh	FBPA Giardia inh	Sm TGR inh	LmPK inh
c1ccc(CSc2nnc3ccc(-c4cccs4)nn23)nc1	32	0%	61*	-22%	-3%	3%
O=C(CNS(=O)(=O)c1ccccc1)OCC(=O)c1ccc(OC(=O)c2ccccc2)cc1	15*	-11%	32*	3%	-14%	5%
COc1ccc2ccccc2c1C(=O)/C=C\c1ccoc1	21	4%	-5	?	22µM*	-2%
O=C(CSc1ccc2nnc(-c3ccccc3)n2n1)NCc1ccco1	-3	-2%	-3	1%	45µM*	5%
Fc1ccc(/C=N\Nc2cccc(F)c2)cc1	-2	-4%	-9	1%	4%	-2%
CC1(O)CC2CC1C(C(=O)O)C2C(=O)O (configuration not stated)	.	1%	.	.	.	.
Cc1cccc(NC(=O)Nc2cnccn2)c1C	6	6%	-11	4%	0%	4%
CCOc1cc(-c2nccc3cc(OC)c(OC)cc23)cc(OCC)c1OCC	-2	-4%	-2	8%	1%	-1%
Cc1ccc(Cl)cc1N1CCN(S(=O)(=O)c2ccc3c(c2)CCN3C(=O)C2CCC2)CC1	.	-2%	.	.	3%	.
Cc1ccc(SCc2nc(N)nc(Nc3ccccc3C)n2)cc1C	10	-4%	8	-9%	5%	0%
Cc1nc2nc[nH]n2c(=O)c1CCC(=O)Nc1ccc(F)cc1	.	0%	.	.	-2%	.
C/C(=N\NC(=O)c1ccccc1)c1ccc(N2CCOCC2)cc1	58*	2%	54*	-5%	-5%	-1%
O=C(N/N=C1/CCSC1)c1cccc([N+](=O)[O-])c1	-1	0%	50*	-9%	-15%	1%
CC(C)c1ccc(/C=N/NC(=O)CCNC(=O)c2ccccc2)cc1	21*	1%	96*	8%	-2%	-7%
N/C(=N\N=C\c1cccc([N+](=O)[O-])c1)c1nonc1N	50*	1%	76*	8%	0%	2%
COc1ccc(-c2cnn3c4c(c(C)nc23)CCN4C(C)C)cc1OC	27*	3%	47*	0%	1%	2%
COc1ccc2c(c1)CC/C(=C\C=C\c1ccccc1OC)C2=O	38*	-9%	89*	?	28µM*	0%
COc1ccc2c(c1)C(=O)CC(c1ccc3c(c1)OCCO3)O2 (configuration not stated)	43*	0%	61*	5%	7%	11%
C/C(=N\NC(N)=S)C1=CCC2C3CC[C@H]4CC(O)CC[C@]4(C)C3CC[C@]12C (some centres not stated)	13	-20%	27	1%	-2%	-2%
O=[N+]([O-])c1ccc(Sc2cc[n+]([O-])c3ccccc23)c([N+](=O)[O-])c1	1	-3%	-11	-2%	7.9µM*	1%
O=C(O)c1ccc(Cn2cnc3scc(-c4ccccc4)c3c2=O)cc1	1	1%	-5	?	-3%	1%
O=S(=O)(N/N=C\c1ccccc1O)c1ccc(Cl)cc1	27*	1%	51	-16%	4%	7%
CCc1ccccc1Nc1cc(C(=O)NCCCN(C)C2CCCCC2)c2ccccc2n1	.	0%	.	.	?	.
O=C(CSc1ncn[nH]1)c1ccc(OC(F)F)cc1	14*	-6%	21	-13%	-7%	2%
CCS(=O)(=O)c1oc(-c2ccc(F)cc2)nc1S(=O)(=O)c1ccccc1	.	4%	.	.	0.71µM*	.
SMILES	Cycloheximide cs	Tb PYK inh	Shiga toxin inh	FBPA Giardia inh	Sm TGR inh	LmPK inh
O=C1CCCC(O)=C1C(C#Cc1ccccc1)C1=C(O)CCCC1=O	-1	?	3	-23%	3.2µM*	?
COCCCNC(=S)Nc1cc2oc3ccccc3c2cc1OC	11*	-2%	17	-2%	-1%	-4%
CC(C)C(C(=O)NCC1CCCO1)N(C(=O)CNS(=O)(=O)c1ccccc1)C1CCCCC1 (configuration not stated)	-3	1%	-3	-3%	10%	1%
Cc1c(C(=O)N2CCN(S(=O)(=O)c3cc(F)ccc3F)CC2)oc2ccccc12	.	-2%	.	.	-5%	.
CC1CN(c2ccccc2)c2nc3c(c(=O)[nH]c(=O)n3C)n2C1 (configuration not stated)	-4	1%	-10	6%	89µM*	-1%
Cc1c(C)[n+](=O)c2c(n1[O-])C(Br)CCC2Br (configuration not stated)	-3	5%	14	-20%	40µM*	-3%
Cc1ccc(OCC(COCc2ccccc2)NC(C)C)cc1 (configuration not stated)	.	4%	.	.	.	.
O=C(c1ccc2c(c1)OCCO2)N(Cc1cccnc1)c1nc2c(Cl)cccc2s1	.	7%	.	.	3%	.
O=C1C(=NO)CC(c2ccccc2)N1c1ccccc1 (configuration not stated)	.	-5%	.	.	.	.
Cc1cccc(N2CCN(C(=O)[C@H](C)N3C(=O)C4CC=CCC4C3=O)CC2)c1C (some centres not stated)	.	-12%	.	.	.	.
CCc1cc2cc(C)c(C)cc2nc1SCC(=O)NNC(=O)c1ccco1	-4	0%	-7	2%	-18%	7%
COc1cc(/C=N/NC(=S)N/N=C/c2cc(OC)c(OC)c(OC)c2)cc(OC)c1OC	38*	11%	87*	7%	5%	0%
COCCNC(=S)N/N=C(\C)c1ccc(OC)cc1	-3	2%	-2	-17%	?	1%
COc1ccc(C2/C=C\CN(C(=O)C3CC3)C(C)C(=O)N2Cc2ccc(F)cc2)cc1 (configuration not stated)	6	.	-5	0%	.	.
COc1ccc(N2C(=O)/C(=C/c3ccc(C)o3)C(=O)NC2=S)c(OC)c1	-3	?	.	-27%	1.3µM*	25%
Cc1ccsc1C=C1C(=O)c2ccccc2C1=O	1	-8%	0	0%	0%	14µM*
CN(Cc1cccs1)C(=O)CSc1nc2ccccc2[nH]1	47*	3%	123*	-4%	1%	2%
Cc1ccc(C2c3c(-c4cc(C)ccc4O)n[nH]c3C(=O)N2Cc2ccco2)cc1 (configuration not stated)	.	-14%	.	.	-9%	.
CCc1ccc2[nH]c(=O)c(C(c3nnnn3CC3CCCO3)N3CCCc4ccccc43)cc2c1 (configuration not stated)	9	0%	-10	?	35µM*	-1%
Cc1ccc(SCC(=O)N2CCCC2)cc1	23*	-6%	124*	1%	6%	-1%
COc1ccc(-c2nc(C#N)c(NCC3CCCO3)o2)cc1 (configuration not stated)	25*	6%	73*	-4%	1%	3%
Cc1cc2c(n1-c1ccc(C(=O)O)cc1)CCCCC2	4	.	22	?	25µM*	7%
Cc1cccc(N2CCN(C(=O)Cn3cccc3)CC2)c1C	-2	-1%	11	-7%	50µM*	4%
Cc1ccc(O)c(-c2cc(-c3cccc(Br)c3)n[nH]2)c1	45*	-7%	98*	3%	16%	-5%
COc1ccccc1C(=O)NNC(=O)c1cccc(Cl)c1	28*	-13%	46	1%	14%	7%
